Records with an inconclusive call do not appear. The source made the active and inactive calls. Unless noted, calls follow the shape of the full dose curve.

The target of test [1] is Gonadotropin-releasing hormone receptor (Homo sapiens) (UniProt P30968). Kind of test: Human gonadotropin-releasing hormone receptor (GnRHR) small molecule agonists, calcium flux assay in GnRHR-HEK293 cells (AID 1920063). Also: nearly all actives have a fitted effect of over 35% in size. In a few lines:
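Agonist activity was measured as intracellular calcium flux in HEK293 cells engineered to stably express human GnRHR. After dye loading for 1 hour at 37 C, compounds in DMSO were added and fluorescence was followed for 3 minutes.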

The target of test [2] is KiSS-1 receptor (Homo sapiens) (UniProt Q969F8). The test can be described thus: Human kisspeptin (KISS1R) small molecule agonists, calcium flux assay in KISS1R-HEK293 cells (AID 1920064; active = well fitted activation curve with a large enough effect in the repeat runs). The essentials: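 Agonist activity is monitored as intracellular calcium rise in engineered HEK293 cells carrying human KISS1R. Cells are dye-loaded for 1 h at 37 C before compound addition, and fluorescence is recorded for 3 min.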

Test [3] in a line: G protein-coupled receptor (GPCR) small molecule agonists, calcium flux assay: HEK293 wild type cell line counter screen (AID 1920065). In a few lines: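 Seed cells, incubate 18 h (37 C, 5% CO2); add calcium dye, 1 h at 37 C; pin-transfer compounds, ATP control or DMSO; read fluorescence 480/540 nm each second for 3 min.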
A short description of test [4]: p53 small molecule agonists, cell-based qHTS assay with rat liver microsomes (AID 1963578). The essentials: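 p53RE-bla cells, 4,000/well, pre-incubated 5 h, then given compounds plus rat liver microsomes (0.5 mg/mL final) and NADPH (0.5 mg/mL final). Incubation 16 h at 37 C; beta-lactamase reporter read by LiveBLAzer fluorescence after 2 h at room temperature.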

Test [5] can be described thus: p53 small molecule agonists, cell-based qHTS assay with human liver microsomes: qHTS cell viability counter screen (AID 1963579). Also: nearly all actives have a fitted effect of over 45% in size. In a few lines:
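p53RE-bla cells, 4,000/well, dosed 5 hours after plating, with human liver microsomes (0.5 mg/mL final) plus NADPH (0.5 mg/mL final), 16 hours at 37 C. Viability read as CellTiter-Glo luminescence after 30 min at room temperature.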

Test [6] is described as follows: p53 small molecule agonists, cell-based qHTS assay: qHTS cell viability counter screen (AID 1963581). Also: nearly all actives have a fitted effect of over 45% in size. In a few lines: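 Viability was counter-screened in parallel with the p53 agonist reporter by measuring intracellular ATP luminescence in the same HCT-116 p53RE-bla wells after 16 h compound treatment at 37 C.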
In test [7] the target is 5-hydroxytryptamine receptor 2A (Homo sapiens) (UniProt P28223). The test can be described thus: 5-hydroxytryptamine receptor 2A (HTR2A) small molecule antagonists, cell-based qHTS assay (AID 1963586). Also: nearly all actives have a fitted effect of over 45% in size. The essentials: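 CHO cells stably expressing human HTR2A were plated for 18 h at 37 C, then loaded with calcium dye for 1 h. Compounds were preincubated 5 min at room temperature before DOI (4 nM solution) was added. Kinetic fluorescence was read for 3 min.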

Test [8] shares this target. The test can be described thus: 5-hydroxytryptamine receptor 2A (HTR2A) small molecule agonists, cell-based qHTS assay (AID 1963587). Also: nearly all actives have a fitted effect of over 30% in size. In a few lines:
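HTR2A-CHO cells, plated 18 h at 37 C/5% CO2, dye-loaded 1 h at 37 C; compounds in DMSO added by pin tool (agonist mode). Intracellular calcium flux read as kinetic fluorescence on FDSS over 2 min at 1 s intervals.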

The target of test [9] is Muscarinic acetylcholine receptor M1 (Homo sapiens) (UniProt P11229). Kind of test: Cholinergic receptor muscarinic 1 (CHRM1) small molecule agonists, cell-based qHTS assay (AID 1963589). Also: nearly all actives have a fitted effect of over 35% in size. In a few lines:
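Cells were plated and incubated 18 h at 37 C/5% CO2, loaded with calcium dye for 1 h at 37 C, then treated with compounds in DMSO. Fluorescence was recorded kinetically at 1 sec intervals.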

A short description of test [10]: cAMP Responsive Elements (CRE) small molecule agonists, cell-based qHTS assay (AID 1963590). In a few lines:
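Cells carrying a CRE-driven beta-lactamase reporter (HEK 293T) are seeded, incubated overnight (18 h), and treated with test compounds for 3 h at 37 C; reporter activity is then detected with a FRET substrate after 2 h at room temperature.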

Test [11] concerns the target Beta-2 adrenergic receptor (Homo sapiens) (UniProt P07550). The test can be described thus: Adrenergic beta2 receptor (ADRB2) small molecule antagonists, cell-based qHTS assay (AID 1963592). Also: series mostly up to about 92 µM; nearly all actives have a fitted effect of over 50% in size. The essentials:
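Assay format: CHO-ADRB2 cells, 18-20hr seeding at 37C/5% CO2, then compound plus 1nM isoproterenol agonist mix for 0.5hr RT. Homogeneous time-resolved fluorescence cAMP detection after 1hr, expressed as 665/615 nm ratio.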

For test [12] the target is unchanged. The test can be described thus: Adrenergic beta2 receptor (ADRB2) small molecule agonists, cell-based qHTS assay (AID 1963593).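 Also: CHO cells stably overexpressing human ADRB2.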 In a few lines: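 CHO cells stably over-expressing ADRB2 were plated overnight at 37C, then dosed with compounds plus a stimulation mix containing 100uM IBMX and 25uM Ro-20-1724 for 0.5hr at room temperature. cAMP was measured by HTRF competition, 1hr.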

Test [13] addresses D(2) dopamine receptor (Homo sapiens) (UniProt P14416). The test can be described thus: Dopamine D2 receptor (DRD2) small molecule agonists, cell-based qHTS assay (AID 1963594). Also: nearly all actives have a fitted effect of over 35% in size. The essentials: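 HEK293 cells stably expressing DRD2 were cultured 24 h at 37 C, then given Ro20-1724 (0.1 mM final) and compounds for 10 min at room temperature. NKH477 (200nM) was then added for 30 min. cAMP was read by HTRF.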

Test [14] shares this target. The test can be described thus: Dopamine D2 receptor (DRD2) small molecule antagonists, cell-based qHTS assay (AID 1963595; active = well fitted inhibition curve with a large enough effect in the signal ratio in the repeat runs, with a control signal flat; the % refers to the signal ratio). In a few lines:
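Cells were plated and grown for 24 h at 37 °C. Ro20-1724 (0.1 mM final) went in first, then compound for 10 min. NKH477 (200 nM) with quinpirole (12 nM) followed for 30 min at RT, then HTRF detection reagents for 1 h.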

The nature of test [15]: p53 small molecule agonists, cell-based qHTS assay with rat liver microsomes: qHTS cell viability counter screen (AID 1963580). Also: nearly all actives have a fitted effect of over 45% in size. In a few lines: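 Counter screen for cytotoxicity under metabolic activation: rat liver microsomes and NADPH, 0.5 mg/mL final each, added with compounds to p53RE-bla HCT-116 cells; 16 h at 37 C, then ATP luminescence read.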
In test [16] the target is Muscarinic acetylcholine receptor M1 (Homo sapiens) (UniProt P11229). The test can be described thus: Cholinergic receptor muscarinic 1 (CHRM1) small molecule antagonists, cell-based qHTS assay (AID 1963588). Also: nearly all actives have a fitted effect of over 40% in size. Also: potency is read from the fitted curve at half-maximal effect. In a few lines:
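Compounds were tested at 15 concentrations in three independent runs. Dye-loaded CHRM1-CHO cells were exposed 5 min at room temperature before stimulation by acetylcholine added at 50nM. Intracellular calcium was read kinetically on FDSS for 3 min.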

Test [17] is described as follows: cAMP Responsive Elements (CRE) small molecule antagonists, cell-based qHTS assay (AID 1963591; active = well fitted inhibition curve with a large enough effect in the signal ratio in the repeat runs, not every such curve was filed as active; the % refers to the signal ratio). In a few lines:
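Cells (CRE-bla HEK 293T, DMEM with 10% dialyzed FBS and 25 mM HEPES) are seeded and incubated 18 h. Compounds are added with NKH477 agonist at 0.25 uM final for 3 h, then FRET substrate for 2 h.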

Test [18] is described as follows: p53 small molecule agonists, cell-based qHTS assay with human liver microsomes (AID 1963577). The essentials: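 p53RE-bla cells, 4,000/well, compound added after 5 h, with human liver microsomes 0.5 mg/mL and NADPH 0.5 mg/mL final; 16 h at 37 C, then LiveBLAzer 2 h RT, fluorescence.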
Test [19] in a line: p53 small molecule agonists, cell-based qHTS assay (AID 1963582; active = well fitted activation curve with a large enough effect in the signal ratio in the repeat runs, not every such curve was filed as active; the % refers to the signal ratio). In a few lines:
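Cells carrying a p53-responsive bla reporter are treated with test compounds for 16 h at 37 C; beta-lactamase activity is then detected with LiveBLAzer B/G FRET substrate after 2 h at room temperature.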

Sequence of D(2) dopamine receptor (Homo sapiens) (P14416 whole entry, looked up): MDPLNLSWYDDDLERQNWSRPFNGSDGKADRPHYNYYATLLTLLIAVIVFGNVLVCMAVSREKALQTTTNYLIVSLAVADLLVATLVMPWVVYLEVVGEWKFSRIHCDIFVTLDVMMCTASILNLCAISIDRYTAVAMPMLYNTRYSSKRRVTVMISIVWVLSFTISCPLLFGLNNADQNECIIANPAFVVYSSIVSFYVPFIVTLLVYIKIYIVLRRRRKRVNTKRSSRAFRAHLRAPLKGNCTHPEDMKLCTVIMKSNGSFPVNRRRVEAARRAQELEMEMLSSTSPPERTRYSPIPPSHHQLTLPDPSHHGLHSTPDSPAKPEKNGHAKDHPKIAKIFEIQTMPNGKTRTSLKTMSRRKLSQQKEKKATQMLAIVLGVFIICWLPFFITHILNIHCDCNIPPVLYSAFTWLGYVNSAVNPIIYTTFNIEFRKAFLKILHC
Sequence of Muscarinic acetylcholine receptor M1 (Homo sapiens) (P11229 whole entry, looked up): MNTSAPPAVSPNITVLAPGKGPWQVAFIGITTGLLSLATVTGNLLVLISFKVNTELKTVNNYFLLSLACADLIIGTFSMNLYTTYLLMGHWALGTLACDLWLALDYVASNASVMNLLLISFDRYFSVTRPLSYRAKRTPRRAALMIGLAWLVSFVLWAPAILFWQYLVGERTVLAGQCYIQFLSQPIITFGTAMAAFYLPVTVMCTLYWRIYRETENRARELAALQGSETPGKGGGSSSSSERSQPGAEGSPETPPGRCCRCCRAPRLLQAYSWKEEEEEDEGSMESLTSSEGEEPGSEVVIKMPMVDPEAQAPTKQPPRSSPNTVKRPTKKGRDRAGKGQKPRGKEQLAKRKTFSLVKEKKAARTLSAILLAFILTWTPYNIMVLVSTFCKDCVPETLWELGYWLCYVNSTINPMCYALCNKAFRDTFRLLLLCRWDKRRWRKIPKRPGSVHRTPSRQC
Sequence of Gonadotropin-releasing hormone receptor (Homo sapiens) (P30968 whole entry, looked up): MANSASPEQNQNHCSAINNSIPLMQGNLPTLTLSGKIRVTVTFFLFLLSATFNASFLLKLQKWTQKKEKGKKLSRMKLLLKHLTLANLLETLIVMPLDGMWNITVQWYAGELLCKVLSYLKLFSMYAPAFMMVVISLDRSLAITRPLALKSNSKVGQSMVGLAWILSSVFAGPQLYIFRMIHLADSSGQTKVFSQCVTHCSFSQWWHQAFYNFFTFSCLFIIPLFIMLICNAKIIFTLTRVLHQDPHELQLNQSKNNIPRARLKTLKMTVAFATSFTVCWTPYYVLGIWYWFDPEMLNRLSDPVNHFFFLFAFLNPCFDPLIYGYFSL
Sequence of KiSS-1 receptor (Homo sapiens) (Q969F8 whole entry, looked up): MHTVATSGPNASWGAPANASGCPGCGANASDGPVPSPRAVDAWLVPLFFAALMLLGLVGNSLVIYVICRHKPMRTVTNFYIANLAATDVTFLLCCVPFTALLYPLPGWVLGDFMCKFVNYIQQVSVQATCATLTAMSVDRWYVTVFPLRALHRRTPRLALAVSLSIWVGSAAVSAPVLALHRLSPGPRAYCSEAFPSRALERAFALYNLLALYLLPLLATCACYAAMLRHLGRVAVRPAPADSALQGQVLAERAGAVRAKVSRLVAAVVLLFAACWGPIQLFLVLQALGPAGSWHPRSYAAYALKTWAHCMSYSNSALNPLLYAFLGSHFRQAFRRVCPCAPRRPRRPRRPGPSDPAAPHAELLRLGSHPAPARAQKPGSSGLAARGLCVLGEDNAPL
Sequence of 5-hydroxytryptamine receptor 2A (Homo sapiens) (P28223 whole entry, looked up): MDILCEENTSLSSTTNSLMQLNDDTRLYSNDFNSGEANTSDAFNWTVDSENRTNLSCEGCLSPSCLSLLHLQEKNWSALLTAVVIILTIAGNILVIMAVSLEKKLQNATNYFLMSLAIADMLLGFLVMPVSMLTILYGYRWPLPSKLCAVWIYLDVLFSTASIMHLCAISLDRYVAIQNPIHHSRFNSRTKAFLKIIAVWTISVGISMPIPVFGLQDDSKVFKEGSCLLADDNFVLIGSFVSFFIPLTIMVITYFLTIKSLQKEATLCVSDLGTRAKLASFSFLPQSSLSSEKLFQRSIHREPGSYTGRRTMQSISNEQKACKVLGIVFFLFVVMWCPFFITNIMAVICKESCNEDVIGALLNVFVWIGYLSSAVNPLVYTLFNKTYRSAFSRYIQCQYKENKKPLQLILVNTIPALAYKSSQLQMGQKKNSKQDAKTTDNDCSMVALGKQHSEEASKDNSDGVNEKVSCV
Sequence of Beta-2 adrenergic receptor (Homo sapiens) (P07550 whole entry, looked up): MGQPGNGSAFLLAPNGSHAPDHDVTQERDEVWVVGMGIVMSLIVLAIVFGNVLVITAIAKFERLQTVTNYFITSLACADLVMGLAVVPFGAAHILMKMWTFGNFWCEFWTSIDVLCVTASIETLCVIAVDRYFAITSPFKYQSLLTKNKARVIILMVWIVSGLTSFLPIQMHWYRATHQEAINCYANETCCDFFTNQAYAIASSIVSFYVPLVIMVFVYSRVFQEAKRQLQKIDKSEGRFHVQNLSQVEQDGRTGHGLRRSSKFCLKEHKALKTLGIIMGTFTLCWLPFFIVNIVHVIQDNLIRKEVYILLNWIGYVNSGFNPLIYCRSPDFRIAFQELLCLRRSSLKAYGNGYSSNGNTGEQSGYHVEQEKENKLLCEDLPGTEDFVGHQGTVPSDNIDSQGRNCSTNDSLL

Regarding `CCCCCCCCCCCCCCC(Br)C(=O)O` (stereo not drawn), the Potency entry in [1], in test [2], in [3], in test [4], in [5] and in [6] was “inactive” throughout. In addition, the Potency result in test [7], in test [8], in [9], in test [10], in test [11] and in [12] was “inactive” each time. Also, the Potency result in [13] and in test [14] was “inactive” in each case.

`CCCC(C)C1(CC)C(=O)N=C(S)NC1=O` (stereo not drawn): the Potency result in test [1], in test [2], in test [3], in test [5], in test [15] and in test [6] was “inactive” in each case. For the same molecule, the Potency result in test [7], in [8], in [16], in test [9], in test [10] and in test [17] was “inactive” throughout. Also, the Potency entry in test [11], in test [13] and in test [14] was “inactive” each time.

On to `NCCCNCCCN`, for which the Potency result in test [1], in test [2], in test [3], in test [18], in test [4] and in [5] was “inactive” in each case. Also, the Potency entry in test [15], in test [6], in [19], in test [7], in test [8] and in [9] was “inactive” each time. Further, the Potency entry in test [10], in test [17], in test [11], in test [12], in [13] and in test [14] was “inactive” throughout. In [16], the Potency is 38.1 µM (active).

`O=C(CBr)OCc1ccccc1`: the Potency result in [1], in test [2], in test [3], in [18], in test [4] and in test [5] was “inactive” throughout. Further, the Potency entry in [6], in [7], in test [8], in test [9], in test [10] and in test [17] was “inactive” throughout. In addition, the Potency entry in test [11] and in test [13] was “inactive” throughout.

As for `c1cncc([C@@H]2CCCCN2)c1`, the Potency result in test [1], in [2], in test [3], in test [4], in [15] and in test [6] was “inactive” each time. Moreover, the Potency entry in [7], in test [8], in [16], in test [9], in test [10] and in [17] was “inactive” each time. Moreover, the Potency entry in test [13] and in test [14] was “inactive” in each case.

For the molecule `c1cc(OCC2CO2)ccc1Cc1ccc(OCC2CO2)cc1` (stereo not drawn), the Potency entry in test [1], in [2], in test [3], in test [18], in [4] and in test [5] was “inactive” throughout. In addition, the Potency entry in test [15], in test [6], in [7], in test [8], in test [16] and in test [9] was “inactive” in each case. Also, the Potency entry in test [11] and in [13] was “inactive” in each case.

Regarding `c1ccc2c(c1)OCC(C1=NCCN1)O2` (stereo not drawn), the Potency result in test [1], in test [2], in [3], in [18], in test [4] and in test [5] was “inactive” in each case. Also, the Potency entry in test [15], in test [19], in test [7], in [8], in test [16] and in test [9] was “inactive” in each case. Moreover, the Potency result in test [10], in test [17], in test [11] and in [13] was “inactive” throughout.

With `CO/C=C(/C(=O)OC)c1ccccc1Oc1cc(Oc2ccccc2C#N)ncn1`, the Potency result in [1], in [2], in test [3], in test [18], in test [8] and in [16] was “inactive” each time. In addition, in test [9], the Potency entry was “inactive”.
